Screens: PubChem BioAssay, Broad Institute
Compounds with a hit are over-represented: about 3.1% of the library has one in this group of screens.
MITF TRPM1 HTS = activators of MITF-driven TRPM1 promoter activity in SK-MEL-5 cells. SK-MEL-5 TRPM1-promoter luciferase, 24 h; % of positive control, neutral wells = 0. activation, % at 12.5 µM. hit rate 0.75% among 300,000;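 active means mean activation of at least 80% with every replicate also reaching 80%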;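 further: 0% = neutral control wells and 100% = parthenolide positive control wells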
C2C12 statin = protects C2C12 myotubes from simvastatin toxicity; hit rate 0.78% among 330,000; ATP luminescence, 48 h; scaled: DMSO 0, geranylgeraniol control 100; rescue of ATP level, % at 7.49 µM;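 active means mean ATP rescue above about 67%, or every replicate alone reaching that limit, limit read from the data, passing the limit was not always enough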;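 further: myotubes were challenged with 10 µM simvastatin during compound exposure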
esBAF inh = inhibitors of esBAF chromatin remodeling in mouse ES cells; Bmi1-luciferase knock-in reporter, 24 h; 100% = twice the neutral-well signal; reporter increase, % at 12.5 µM; hit rate 2% among 350,000; in the data active means activation above about 40%;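 further: 0% = median of the plate's neutral control wells and 100% = double that signal; a rise in the Bmi1 reporter signal indicates esBAF inhibition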
Rtt109 Vps75 = blocks Candida albicans Rtt109/Vps75 acetyltransferase activity | purified Rtt109/Vps75, ThioGlo CoA-SH fluorescence, 4 h | inhibition, % at 34.9 µM | hit rate 0.16% among 330,000;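 active means inhibition of at least 50% in every replicate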
Target sequence (Q5AAJ8 whole entry, looked up): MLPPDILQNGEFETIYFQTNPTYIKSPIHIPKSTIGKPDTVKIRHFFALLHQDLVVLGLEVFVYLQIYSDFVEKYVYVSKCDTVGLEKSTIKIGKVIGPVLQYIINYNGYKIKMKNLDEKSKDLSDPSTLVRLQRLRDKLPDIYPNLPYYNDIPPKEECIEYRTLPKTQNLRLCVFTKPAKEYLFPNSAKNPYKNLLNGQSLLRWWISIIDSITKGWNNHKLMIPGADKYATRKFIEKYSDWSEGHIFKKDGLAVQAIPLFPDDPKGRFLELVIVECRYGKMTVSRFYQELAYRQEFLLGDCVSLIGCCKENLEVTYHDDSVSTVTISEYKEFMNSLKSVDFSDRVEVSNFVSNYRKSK
Wnt act = activators of Wnt/beta-catenin signaling; hit rate 1.2% among 300,000; Wnt/beta-catenin reporter cell assay, activator, plate reader; activation, % at 9.35 µM; in the data active means activation above about 30%, passing the limit was not always enough;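 further: 0% = neutral control wells and 100% = positive control wells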
* hit, by the source's call.

What do the screens show for `CC(=O)Nc1nnc(SCc2cccc(F)c2)s1`?
MITF TRPM1 HTS: 15; C2C12 statin: 87*; esBAF inh: 9; Rtt109 Vps75: 3; Wnt act: 2

How did CCOC(=O)c1cnn(-c2nc(-c3ccccc3)cs2)c1C(F)(F)F do in these assays?
MITF TRPM1 HTS: 14; C2C12 statin: -6; esBAF inh: 28; Rtt109 Vps75: -19

How did Nc1ccc(Cc2nc3c(ccc4ccccc43)[nH]2)cc1 do in these assays?
MITF TRPM1 HTS: 43; C2C12 statin: 12; esBAF inh: 87*; Rtt109 Vps75: -1; Wnt act: 13

How did Cc1cc(OCC(=O)N(C)Cc2ccccc2)ccc1Cl do in these assays?
MITF TRPM1 HTS: 55; C2C12 statin: 13; esBAF inh: inconclusive; Rtt109 Vps75: -1; Wnt act: 8

How did CC(=O)Oc1ccc(-c2csc(Nc3cccc(C)n3)n2)cc1 do in these assays?
C2C12 statin: -15; esBAF inh: 65*; Rtt109 Vps75: -5; Wnt act: 15

Results for C[C@@H]1CN([C@H](C)CO)C(=O)c2cc(NC(=O)Cc3ccccc3)ccc2O[C@@H](C)CCCCO[C@@H]1CN(C)S(=O)(=O)c1ccccc1 ?
esBAF inh: 2

Results for Cc1nc2cc(NC(=O)c3ccc(S(=O)(=O)N(C)c4ccccc4)cc3)ccc2o1 ?
MITF TRPM1 HTS: 10; C2C12 statin: -13; esBAF inh: 83*; Rtt109 Vps75: 6; Wnt act: 1

How did O=C(Nc1ccc(F)c(Cl)c1)C1CCCN(c2cnccn2)C1 (stereo not given) do in these assays?
MITF TRPM1 HTS: -10; C2C12 statin: 110*; esBAF inh: -1; Rtt109 Vps75: -3; Wnt act: -2

What do the screens show for `C[C@H](CO)N1C[C@H](C)[C@@H](CN(C)Cc2ccc(Cl)c(Cl)c2)Oc2ccc(NC(=O)C3CCCCC3)cc2CC1=O`?
C2C12 statin: 132*; esBAF inh: 2

Results for COc1ccc(S(=O)(=O)Nc2ccc3c(c2)C(=O)N([C@@H](C)CO)C[C@@H](C)[C@H](CN(C)Cc2ccccc2)OCCCC[C@H](C)O3)cc1 ?
esBAF inh: 2

Results for C[C@H](CO)N1C[C@H](C)[C@@H](CN(C)C(=O)c2cccc(F)c2)Oc2cc(C#CC3CCCC3)ccc2S1(=O)=O ?
C2C12 statin: -42

Results for O=C(/C=C/c1ccccc1Cl)Nc1cccnc1 ?
MITF TRPM1 HTS: 34; C2C12 statin: -10; esBAF inh: 9; Rtt109 Vps75: 4; Wnt act: 0

Results for O=C(O)c1ccc(-c2nc(-c3ccc(Cl)cc3)cs2)cc1 ?
MITF TRPM1 HTS: 118*; Rtt109 Vps75: 3; Wnt act: -4

Results for CN(C)c1ccc(/C=N/NC(=O)CSc2ccccn2)cc1 ?
Rtt109 Vps75: 10; Wnt act: 48*

How did COc1cccc(-c2cnc3c(c2)C(=O)N([C@@H](C)CO)C[C@H](C)[C@H](CN(C)Cc2ccc(F)cc2)O3)c1 do in these assays?
C2C12 statin: 30; esBAF inh: -9

How did O=C(Nc1ccc2c(c1)CCC2)C1CCCN(c2ncccn2)C1 (stereo not given) do in these assays?
MITF TRPM1 HTS: 86*; C2C12 statin: 2; esBAF inh: 62*; Rtt109 Vps75: 2

What do the screens show for `CCOc1ccc(NC(=S)NC23CC4CC(CC(C4)C2)C3)cc1`?
MITF TRPM1 HTS: 11; C2C12 statin: -23; esBAF inh: 5; Rtt109 Vps75: -9; Wnt act: -1

How did O=C1Nc2cc(C(=O)NCCCN3CCCC3)ccc2S/C1=C/c1ccccc1F do in these assays?
MITF TRPM1 HTS: -35; C2C12 statin: 7; esBAF inh: 3; Rtt109 Vps75: 14; Wnt act: 1

What do the screens show for `O=C(Oc1ccc(-c2ccccc2)cc1)N1CCOCC1`?
MITF TRPM1 HTS: 86*; C2C12 statin: -36; esBAF inh: 62*; Rtt109 Vps75: 1

What do the screens show for `COc1ccc(S(=O)(=O)Nc2ccc3c(c2)C(=O)N([C@H](C)CO)C[C@H](C)[C@H](CN(C)S(=O)(=O)c2cccs2)OCCCC[C@H](C)O3)cc1`?
C2C12 statin: 97*; esBAF inh: 3

How did O=C1C=C(c2ccccc2)C[C@@H](c2ccc3c(c2)OCO3)C1 do in these assays?
MITF TRPM1 HTS: 2; C2C12 statin: 8; esBAF inh: 2; Rtt109 Vps75: 7; Wnt act: 0
